Laboratory results from PubChem BioAssay AID1159580 (chemical genetic matrix, 2015).
The campaign covered roughly 5,500 compounds. About 2,000 (36%) were called active. Another 18% or so got no clear call; they are omitted. Cut-off read from the data, not from the text of the source: active = normalized growth mostly below about 0.91 (no sharp cut-off); inconclusive = no clear call, values can overlap the other calls; inactive = mostly above about 0.92. Some of the results follow.

Assay: chemical genetic growth profiling, strain panel (AID 1159580);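 note: tested at 20 µM; growth read once vehicle control cultures reached saturation at 30 °C; 1 = growth at the plate median or of vehicle wells; lower values mean less growth of the strain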
Settings: growth OD
[1] = S. cerevisiae deletion strains, locus YDL101C, strain DUN1, hits give low values
[2] = S. cerevisiae deletion strains, locus YHR030C, strain SLT2, hits give low values

Measured: normalized growth

N#Cc1ccc2[nH]cc(CCN(Cc3ccccc3)Cc3ccccc3)c2c1
inactive: S. cerevisiae deletion strains, locus YAR019C, strain CDC15, hits give low values 0.989 | S. cerevisiae deletion strains, locus YBL105C, strain PKC1, hits give low values 0.991 | S. cerevisiae deletion strains, locus YBR135W, strain CKS1, hits give low values 0.99 | S. cerevisiae deletion strains, locus YBR136W, strain MEC1, hits give low values 0.984 | S. cerevisiae deletion strains, locus YBR160W, strain CDC28, hits give low values 0.989 | S. cerevisiae deletion strains, locus YDL017W, strain CDC7, hits give low values 0.99 | S. cerevisiae deletion strains, locus YDL028C, strain MPS1, hits give low values 0.977 | [1] 0.98 | S. cerevisiae deletion strains, locus YDL108W, strain KIN28, hits give low values 0.983 | S. cerevisiae deletion strains, locus YDL132W, strain cdc53, hits give low values 0.985 | S. cerevisiae deletion strains, locus YDL214C, strain PRR2, hits give low values 0.943 | S. cerevisiae deletion strains, locus YDR052C, strain DBF4, hits give low values 0.992 | S. cerevisiae deletion strains, locus YDR054C, strain cdc34, hits give low values 0.978 | S. cerevisiae deletion strains, locus YDR226W, strain ADK1, hits give low values 0.978 | S. cerevisiae deletion strains, locus YDR477W, strain SNF1, hits give low values 0.969 | S. cerevisiae deletion strains, locus YER123W, strain YCK3, hits give low values 0.918 | S. cerevisiae deletion strains, locus YER133W, strain GLC7, hits give low values 0.964 | S. cerevisiae deletion strains, locus YFL009W, strain cdc4, hits give low values 0.982 | S. cerevisiae deletion strains, locus YFL029C, strain CAK1, hits give low values 0.986 | S. cerevisiae deletion strains, locus YFR003C, strain YPI1, hits give low values 0.992 | S. cerevisiae deletion strains, locus YFR019W, strain FAB1, hits give low values 0.967 | S. cerevisiae deletion strains, locus YFR028C, strain CDC14, hits give low values 0.982 | S. cerevisiae deletion strains, locus YGR040W, strain KSS1, hits give low values 0.956 | S. cerevisiae deletion strains, locus YGR052W, strain FMP48, hits give low values 1.05 | S. cerevisiae deletion strains, locus YGR092W, strain DBF2, hits give low values 0.943 | [2] 1.13 | S. cerevisiae deletion strains, locus YHR079C, strain IRE1, hits give low values 1.07 | S. cerevisiae deletion strains, locus YHR082C, strain KSP1, hits give low values 1.05 | S. cerevisiae deletion strains, locus YHR205W, strain SCH9, hits give low values 0.962 | S. cerevisiae deletion strains, locus YIL147C, strain SLN1, hits give low values 0.987 | S. cerevisiae deletion strains, locus YJL095W, strain BCK1, hits give low values 1.07 | S. cerevisiae deletion strains, locus YJL128C, strain PBS2, hits give low values 0.953 | S. cerevisiae deletion strains, locus YJL157C, strain FAR1, hits give low values 0.954 | S. cerevisiae deletion strains, locus YJR016C, strain ILV3, hits give low values 0.991 | S. cerevisiae deletion strains, locus YJR066W, strain TOR1 (second series), hits give low values 0.926 | S. cerevisiae deletion strains, locus YJR066W, strain TOR1, hits give low values 1.07 | S. cerevisiae deletion strains, locus YKL048C, strain ELM1, hits give low values 0.964 | S. cerevisiae deletion strains, locus YKL067W, strain YNK1, hits give low values 0.969 | S. cerevisiae deletion strains, locus YKL101W, strain HSL1, hits give low values 0.954 | S. cerevisiae deletion strains, locus YKL193C, strain SDS22, hits give low values 0.987 | S. cerevisiae deletion strains, locus YKL203C, strain TOR2, hits give low values 1.04 | S. cerevisiae deletion strains, locus YLR113W, strain HOG1, hits give low values 1.01 | S. cerevisiae deletion strains, locus YLR133W, strain CKI1, hits give low values 0.98 | S. cerevisiae deletion strains, locus YLR403W, strain SFP1, hits give low values 0.962 | S. cerevisiae deletion strains, locus YML070W, strain DAK1, hits give low values 0.95 | S. cerevisiae deletion strains, locus YMR001C, strain CDC5, hits give low values 0.988 | S. cerevisiae deletion strains, locus YMR205C, strain PFK2 (second series), hits give low values 0.972 | S. cerevisiae deletion strains, locus YMR277W, strain FCP1, hits give low values 0.993 | S. cerevisiae deletion strains, locus YNL006W, strain LST8, hits give low values 0.983 | S. cerevisiae deletion strains, locus YNL020C, strain ARK1, hits give low values 0.98 | S. cerevisiae deletion strains, locus YNL161W, strain CBK1, hits give low values 0.993 | S. cerevisiae deletion strains, locus YNL183C, strain NPR1, hits give low values 1.05 | S. cerevisiae deletion strains, locus YNL207W, strain RIO2, hits give low values 0.979 | S. cerevisiae deletion strains, locus YNL222W, strain SSU72, hits give low values 0.986 | S. cerevisiae deletion strains, locus YNL307C, strain MCK1 (second series), hits give low values 0.98 | S. cerevisiae deletion strains, locus YOL078W, strain AVO1, hits give low values 0.987 | S. cerevisiae deletion strains, locus YOL136C, strain PFK27, hits give low values 0.957 | S. cerevisiae deletion strains, locus YOR061W, strain CKA2, hits give low values 0.955 | S. cerevisiae deletion strains, locus YOR119C, strain RIO1, hits give low values 1.01 | S. cerevisiae deletion strains, locus YOR231W, strain MKK1, hits give low values 1.06 | S. cerevisiae deletion strains, locus YOR329C, strain SCD5, hits give low values 0.993 | S. cerevisiae deletion strains, locus YPL031C, strain PHO85, hits give low values 0.97 | S. cerevisiae deletion strains, locus YPL153C, strain RAD53, hits give low values 0.954 | S. cerevisiae deletion strains, locus YPL204W, strain HRR25, hits give low values 0.97 | S. cerevisiae deletion strains, locus YPL209C, strain IPL1, hits give low values 0.994 | S. cerevisiae deletion strains, locus YPL256C, strain CLN2, hits give low values 1.05 | S. cerevisiae deletion strains, locus YPR025C, strain CCL1, hits give low values 0.992 | S. cerevisiae deletion strains, locus YPR106W, strain ISR1, hits give low values 0.984 | S. cerevisiae deletion strains, locus YPR111W, strain DBF20, hits give low values 0.976 | S. cerevisiae deletion strains, strain NNK1, hits give low values 0.983 | S. cerevisiae deletion strains, strain TSCII, hits give low values 0.993

N#CCS(=O)(=O)c1cccs1
inactive: S. cerevisiae deletion strains, locus YAL013W, strain DEP1, hits give low values 0.988 | S. cerevisiae deletion strains, locus YBR229C, strain ROT2, hits give low values 1 | [1] 0.983 | S. cerevisiae deletion strains, locus YDR150W, strain NUM1, hits give low values 0.94 | S. cerevisiae deletion strains, locus YEL061C, strain CIN8, hits give low values 1.01 | S. cerevisiae deletion strains, locus YGR078C, strain PAC10, hits give low values 0.979 | [2] 0.996 | S. cerevisiae deletion strains, locus YHR087W, strain rtc3, hits give low values 1 | S. cerevisiae deletion strains, locus YJR043C, strain POL32, hits give low values 0.949 | S. cerevisiae deletion strains, locus YJR075W, strain HOC1, hits give low values 0.993 | S. cerevisiae deletion strains, locus YLR039C, strain RIC1, hits give low values 1.1 | S. cerevisiae deletion strains, locus YLR058C, strain SHM2 (second series), hits give low values 1 | S. cerevisiae deletion strains, locus YLR085C, strain ARP6, hits give low values 0.999 | S. cerevisiae deletion strains, locus YLR262C, strain YPT6, hits give low values 1.12 | S. cerevisiae deletion strains, locus YML094W, strain GIM5, hits give low values 0.975 | S. cerevisiae deletion strains, locus YMR219W, strain ESC1, hits give low values 1 | S. cerevisiae deletion strains, locus YMR263W, strain SAP30, hits give low values 0.961 | S. cerevisiae deletion strains, locus YNL153C, strain GIM3, hits give low values 0.968 | S. cerevisiae deletion strains, locus YNL298W, strain CLA4 (second series), hits give low values 1 | S. cerevisiae deletion strains, locus YNL322C, strain KRE1, hits give low values 1.02 | S. cerevisiae deletion strains, locus YNR030W, strain Alg12, hits give low values 0.989 | S. cerevisiae deletion strains, locus YPL055C, strain LGE1, hits give low values 0.92 | S. cerevisiae deletion strains, locus YPL241C, strain CIN2, hits give low values 0.983 | S. cerevisiae deletion strains, locus YPR135W, strain CTF4, hits give low values 0.885 | S. cerevisiae strains, strain wild type, hits give low values 1.01
